# Test results as given in the supplement of paper PMC10849652.
# About 7,900 targets were measured; listed, in parts, are those with a hit and a random draw of the rest. About 0.6% of all pairs of compound and target were hits. A number with no mark means an inactive call.
# Experiments:
# Test in all cases: log2 fold change, soluble protein after heating vs DMSO (PISA); higher = thermal stabilisation; K562 cells, 10 uM, 30 min; active = over 0.2 and 3.5 SD of the protein, either way, in both replicates (recomputed)
# [1] = compound: CC1=C(C=C(C=C1)NC(=O)C2=CC(=CC=C2)C(C)(C)C#N)NC3=CC4=C(C=C3)N=CN(C4=O)C
# Method in brief: (§1)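 Soluble protein was quantified by TMTpro 16plex LC-MS/MS after channel sums were equalised. It was obtained as the supernatant after 21,000xg for 90 min from pooled aliquots of K562 cells (2×10^6 cells/mL, 10 μM compound, 30 min) heated for 3 min across 48°C-58°C and extracted in PBS with 0.5% NP-40 at 4°C. Thermal stability values are relative to control samples and come from duplicates. They are given as log2 fold changes.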
# [2] = compound: CC1=C(C=C(C=C1)NC(=O)C2=CC(=CC=C2)N(C)C)NC(=O)C3=CC=C(C=C3)O
# Method in brief: as §1
# [3] = compound: CC1=CC=C(C=C1)SC2=C3C=C(SC3=CN=C2)C(=O)N
# Method in brief: as §1
# [4] = compound: CC1=NC(=CC=C1)C2=C(N=C(N2)C(C)(C)C)C3=CC4=NC=CN=C4C=C3
# Method in brief: as §1
# Nexturastat A = compound: CCCCN(Cc1ccc(C(=O)NO)cc1)C(=O)Nc1ccccc1 [Nexturastat A]
# Method in brief: as §1
# vemurafenib = compound: CCCS(=O)(=O)Nc1ccc(F)c(C(=O)c2c[nH]c3ncc(-c4ccc(Cl)cc4)cc23)c1F [vemurafenib]
# Method in brief: as §1
# [5] = compound: CCCS(=O)(=O)Nc1ccc(F)c(C(=O)c2c[nH]c3ncc(Cl)cc23)c1F
# Method in brief: as §1
# [6] = compound: CCCc1cc(C)[nH]c(=O)c1CNC(=O)c1cc(-c2ccnc(N3CCN(C)CC3)c2)cc2c1cnn2C(C)C
# Method in brief: as §1
# givinostat = compound: CCN(CC)Cc1ccc2cc(COC(=O)Nc3ccc(C(=O)NO)cc3)ccc2c1 [givinostat]
# Method in brief: as §1
# barasertib = compound: CCN(CCCOc1ccc2c(Nc3cc(CC(=O)Nc4cccc(F)c4)[nH]n3)ncnc2c1)CCOP(=O)(O)O [barasertib]
# Method in brief: as §1
# [7] = compound: CC[C@@H]1C(=O)N(C)c2cnc(Nc3ccc(C(=O)NC4CCN(C)CC4)cc3OC)nc2N1C1CCCC1
# Method in brief: as §1
# volasertib = compound: CC[C@@H]1C(=O)N(C)c2cnc(Nc3ccc(C(=O)N[C@H]4CC[C@H](N5CCN(CC6CC6)CC5)CC4)cc3OC)nc2N1C(C)C [volasertib]
# Method in brief: as §1
# [8] = compound: CC[C@H](C)N1C=C(C2=C(C=C(C=C21)C3=CN=C(C=C3)N4CCNCC4)C(=O)NCC5=C(C=C(NC5=O)C)C)C
# Method in brief: as §1
# epoxomicin = compound: CC[C@H](C)[C@@H](C(=O)N[C@@H]([C@@H](C)O)C(=O)N[C@@H](CC(C)C)C(=O)[C@]1(CO1)C)NC(=O)[C@H]([C@@H](C)CC)N(C)C(=O)C [epoxomicin]
# Method in brief: as §1
# [9] = compound: CCn1c(C(=O)N(C2CC2)C2CC2)cc2c3c(ncn3C)c(Nc3cc(C)n(C)n3)nc21
# Method in brief: as §1
# [10] = compound: CCn1cc(-c2ccnc3[nH]c(-c4cccc(CN(C)C)c4)cc23)c(-c2ccc(NC(=O)N(C)C)cc2)n1
# Method in brief: as §1
# [11] = compound: CN(C)CC(=O)Nc1ccc2[nH]c(=O)c3ccccc3c2c1
# Method in brief: as §1
# rosiglitazone = compound: CN(CCOC1=CC=C(C=C1)C[C@H]2C(=O)NC(=O)S2)C3=CC=CC=N3 (racemic) [rosiglitazone]
# Method in brief: as §1
# [12] = compound: CN1C2=C(C3=C1C(=O)N(N=C3)CC4=CC(=CC=C4)N)SC(=C2)S(=O)C
# Method in brief: as §1
# [13] = compound: CN1CCC(CNc2ccc3ncc(-c4cccc(OC(F)(F)F)c4)n3n2)CC1
# Method in brief: as §1
# Chain of UniProt P04181 (P04181 whole entry, looked up): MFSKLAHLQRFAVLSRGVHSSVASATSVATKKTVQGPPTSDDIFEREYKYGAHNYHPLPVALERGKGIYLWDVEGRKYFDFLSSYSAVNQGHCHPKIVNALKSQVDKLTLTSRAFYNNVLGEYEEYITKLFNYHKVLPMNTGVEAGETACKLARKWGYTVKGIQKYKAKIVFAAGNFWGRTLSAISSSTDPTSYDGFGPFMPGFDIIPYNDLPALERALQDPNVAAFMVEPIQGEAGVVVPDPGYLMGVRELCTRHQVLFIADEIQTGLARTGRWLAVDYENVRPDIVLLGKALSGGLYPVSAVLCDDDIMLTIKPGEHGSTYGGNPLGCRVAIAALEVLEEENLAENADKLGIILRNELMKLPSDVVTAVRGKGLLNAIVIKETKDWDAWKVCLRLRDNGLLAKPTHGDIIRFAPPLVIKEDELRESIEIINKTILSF
# Chain of UniProt Q9Y314 (Q9Y314 whole entry, looked up): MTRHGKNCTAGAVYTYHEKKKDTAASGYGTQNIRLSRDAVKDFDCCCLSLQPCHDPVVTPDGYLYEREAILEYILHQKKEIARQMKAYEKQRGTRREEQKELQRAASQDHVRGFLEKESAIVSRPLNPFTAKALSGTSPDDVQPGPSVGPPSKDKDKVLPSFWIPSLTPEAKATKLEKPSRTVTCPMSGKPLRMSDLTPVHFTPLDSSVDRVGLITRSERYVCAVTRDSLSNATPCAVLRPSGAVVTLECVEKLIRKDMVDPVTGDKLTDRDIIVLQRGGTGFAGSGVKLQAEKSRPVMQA
# Chain of UniProt P57740 (P57740 whole entry, looked up): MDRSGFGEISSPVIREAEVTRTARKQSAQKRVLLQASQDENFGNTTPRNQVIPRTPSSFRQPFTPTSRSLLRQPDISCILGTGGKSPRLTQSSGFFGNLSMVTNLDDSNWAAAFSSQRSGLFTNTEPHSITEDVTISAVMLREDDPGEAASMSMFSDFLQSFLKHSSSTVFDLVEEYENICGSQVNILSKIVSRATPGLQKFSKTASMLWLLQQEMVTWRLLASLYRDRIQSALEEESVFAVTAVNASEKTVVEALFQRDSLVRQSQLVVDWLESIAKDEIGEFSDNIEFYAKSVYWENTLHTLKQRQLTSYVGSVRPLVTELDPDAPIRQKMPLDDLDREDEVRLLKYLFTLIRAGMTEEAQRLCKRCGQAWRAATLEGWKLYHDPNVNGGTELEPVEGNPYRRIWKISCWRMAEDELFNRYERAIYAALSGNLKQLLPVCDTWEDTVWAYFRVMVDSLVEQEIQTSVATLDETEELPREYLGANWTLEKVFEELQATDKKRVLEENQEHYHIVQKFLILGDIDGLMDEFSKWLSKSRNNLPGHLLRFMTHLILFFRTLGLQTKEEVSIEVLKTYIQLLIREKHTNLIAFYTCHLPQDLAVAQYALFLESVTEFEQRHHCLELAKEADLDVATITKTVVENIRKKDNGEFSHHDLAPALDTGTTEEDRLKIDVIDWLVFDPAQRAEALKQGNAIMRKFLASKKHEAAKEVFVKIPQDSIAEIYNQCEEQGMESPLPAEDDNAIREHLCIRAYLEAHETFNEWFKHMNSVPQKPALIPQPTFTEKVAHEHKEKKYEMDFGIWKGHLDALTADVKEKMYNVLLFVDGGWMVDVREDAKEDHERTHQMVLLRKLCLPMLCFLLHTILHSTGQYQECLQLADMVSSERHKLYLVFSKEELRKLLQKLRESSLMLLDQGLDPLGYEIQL
# Chain of UniProt Q8TEM1 (Q8TEM1 whole entry, looked up): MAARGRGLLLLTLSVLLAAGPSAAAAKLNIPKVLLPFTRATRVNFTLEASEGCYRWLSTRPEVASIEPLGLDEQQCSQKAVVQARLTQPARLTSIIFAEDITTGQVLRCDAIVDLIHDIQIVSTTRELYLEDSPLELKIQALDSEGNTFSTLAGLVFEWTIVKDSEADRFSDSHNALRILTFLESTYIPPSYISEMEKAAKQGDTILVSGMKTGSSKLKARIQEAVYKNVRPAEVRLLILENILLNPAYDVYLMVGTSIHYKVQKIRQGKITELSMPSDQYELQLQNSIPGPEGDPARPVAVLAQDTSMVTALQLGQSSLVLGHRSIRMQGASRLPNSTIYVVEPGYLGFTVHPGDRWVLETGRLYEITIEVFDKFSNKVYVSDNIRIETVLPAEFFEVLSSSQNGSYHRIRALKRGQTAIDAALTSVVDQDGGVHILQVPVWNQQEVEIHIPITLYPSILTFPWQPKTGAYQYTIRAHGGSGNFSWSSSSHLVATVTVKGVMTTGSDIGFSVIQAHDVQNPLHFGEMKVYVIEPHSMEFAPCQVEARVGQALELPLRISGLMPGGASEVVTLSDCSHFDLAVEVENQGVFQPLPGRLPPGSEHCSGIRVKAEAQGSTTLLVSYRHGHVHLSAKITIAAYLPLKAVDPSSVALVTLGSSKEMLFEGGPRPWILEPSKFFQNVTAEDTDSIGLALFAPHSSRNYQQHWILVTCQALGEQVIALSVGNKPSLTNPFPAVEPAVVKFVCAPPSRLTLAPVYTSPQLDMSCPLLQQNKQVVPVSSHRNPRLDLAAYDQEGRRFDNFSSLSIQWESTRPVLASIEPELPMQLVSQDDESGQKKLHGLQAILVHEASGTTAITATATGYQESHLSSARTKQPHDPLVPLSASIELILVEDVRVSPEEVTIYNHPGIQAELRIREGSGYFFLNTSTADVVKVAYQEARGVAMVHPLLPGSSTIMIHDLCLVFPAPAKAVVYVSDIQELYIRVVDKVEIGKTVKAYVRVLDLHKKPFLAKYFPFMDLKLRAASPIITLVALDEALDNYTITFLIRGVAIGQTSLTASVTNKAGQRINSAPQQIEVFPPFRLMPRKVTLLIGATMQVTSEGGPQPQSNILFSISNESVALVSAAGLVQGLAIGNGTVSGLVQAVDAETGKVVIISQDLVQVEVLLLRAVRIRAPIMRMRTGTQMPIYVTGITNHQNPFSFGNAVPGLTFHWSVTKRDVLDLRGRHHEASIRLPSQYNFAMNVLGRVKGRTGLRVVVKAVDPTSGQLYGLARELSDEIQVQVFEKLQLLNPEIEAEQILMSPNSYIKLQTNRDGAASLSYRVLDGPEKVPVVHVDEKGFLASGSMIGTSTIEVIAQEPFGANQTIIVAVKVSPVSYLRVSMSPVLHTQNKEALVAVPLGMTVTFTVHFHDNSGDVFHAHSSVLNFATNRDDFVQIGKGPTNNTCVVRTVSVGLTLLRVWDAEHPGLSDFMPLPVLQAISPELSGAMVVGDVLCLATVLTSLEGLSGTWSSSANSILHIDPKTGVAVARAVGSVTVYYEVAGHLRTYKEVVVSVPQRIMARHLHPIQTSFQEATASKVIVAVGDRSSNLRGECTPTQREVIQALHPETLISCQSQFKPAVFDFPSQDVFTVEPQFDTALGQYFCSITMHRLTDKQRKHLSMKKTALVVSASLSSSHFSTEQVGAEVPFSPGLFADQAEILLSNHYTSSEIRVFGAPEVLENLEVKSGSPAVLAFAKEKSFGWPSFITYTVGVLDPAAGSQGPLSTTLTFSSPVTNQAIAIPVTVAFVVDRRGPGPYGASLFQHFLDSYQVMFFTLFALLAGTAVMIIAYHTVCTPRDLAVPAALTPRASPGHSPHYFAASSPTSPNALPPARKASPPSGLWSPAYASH
# Chain of UniProt Q96RE7 (Q96RE7 whole entry, looked up): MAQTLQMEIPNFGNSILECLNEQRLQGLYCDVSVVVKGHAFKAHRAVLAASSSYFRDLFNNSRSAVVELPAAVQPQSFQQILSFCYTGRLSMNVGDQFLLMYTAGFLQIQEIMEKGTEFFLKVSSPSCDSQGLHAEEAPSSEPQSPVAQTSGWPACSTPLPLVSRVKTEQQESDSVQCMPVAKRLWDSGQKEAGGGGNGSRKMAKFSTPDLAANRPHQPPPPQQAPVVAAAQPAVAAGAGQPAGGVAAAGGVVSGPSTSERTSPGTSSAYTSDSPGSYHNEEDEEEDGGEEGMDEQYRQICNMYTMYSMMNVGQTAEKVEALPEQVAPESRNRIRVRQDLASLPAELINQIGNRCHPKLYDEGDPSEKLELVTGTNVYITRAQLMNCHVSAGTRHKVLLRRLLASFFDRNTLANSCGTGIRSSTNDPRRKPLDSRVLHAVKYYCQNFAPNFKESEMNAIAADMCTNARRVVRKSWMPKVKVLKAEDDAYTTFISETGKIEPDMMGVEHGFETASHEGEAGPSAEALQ
# Chain of UniProt Q14149 (Q14149 whole entry, looked up): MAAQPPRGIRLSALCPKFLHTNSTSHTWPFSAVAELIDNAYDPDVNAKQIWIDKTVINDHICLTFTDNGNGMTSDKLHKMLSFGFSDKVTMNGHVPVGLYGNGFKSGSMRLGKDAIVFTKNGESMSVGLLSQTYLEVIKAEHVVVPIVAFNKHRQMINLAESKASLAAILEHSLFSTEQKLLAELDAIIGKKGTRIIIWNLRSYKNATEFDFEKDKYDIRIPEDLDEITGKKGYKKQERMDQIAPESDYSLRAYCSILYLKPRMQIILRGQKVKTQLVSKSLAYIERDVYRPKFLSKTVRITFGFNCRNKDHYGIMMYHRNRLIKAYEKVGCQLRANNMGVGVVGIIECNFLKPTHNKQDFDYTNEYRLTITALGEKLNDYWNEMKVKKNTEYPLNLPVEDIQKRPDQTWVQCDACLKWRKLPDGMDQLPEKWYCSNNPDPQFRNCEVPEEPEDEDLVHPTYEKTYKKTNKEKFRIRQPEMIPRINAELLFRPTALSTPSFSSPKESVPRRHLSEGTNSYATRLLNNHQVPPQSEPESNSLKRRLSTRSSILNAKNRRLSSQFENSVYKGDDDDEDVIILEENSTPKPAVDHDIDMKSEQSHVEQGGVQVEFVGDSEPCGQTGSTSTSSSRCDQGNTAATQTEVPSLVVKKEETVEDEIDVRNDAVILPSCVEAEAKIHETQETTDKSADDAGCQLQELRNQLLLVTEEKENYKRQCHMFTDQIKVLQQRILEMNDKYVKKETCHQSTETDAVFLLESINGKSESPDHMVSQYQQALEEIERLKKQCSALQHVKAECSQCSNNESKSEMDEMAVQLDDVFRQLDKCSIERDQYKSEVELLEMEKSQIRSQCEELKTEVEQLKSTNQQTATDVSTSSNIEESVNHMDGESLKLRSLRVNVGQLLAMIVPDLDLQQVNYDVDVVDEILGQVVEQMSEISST
Target,log2 fold change [1],log2 fold change [2],log2 fold change [3],log2 fold change [4],log2 fold change (Nexturastat A),log2 fold change (vemurafenib),log2 fold change [5],log2 fold change [6],log2 fold change (givinostat),log2 fold change (barasertib),log2 fold change [7],log2 fold change (volasertib),log2 fold change [8],log2 fold change (epoxomicin),log2 fold change [9],log2 fold change [10],log2 fold change [11],log2 fold change (rosiglitazone),log2 fold change [12],log2 fold change [13]
PAAF1 (UniProt Q9BRP4),-0.026,-0.005,0.016,0.003,-0.035,-0.028,0.019,-0.038,0.023,0.021,0.006,-0.034,-0.021,-0.275 (active),0.005,-0.051,-0.009,0.039,-0.07,-0.039
NUP210 (UniProt Q8TEM1),-0.029,0.052,0.084,0.035,-0.08,-0.002,0.058,-0.05,-0.017,0.029,-0.001,-0.12,0,0.03,0.002,-0.053,0.03,0.03,-0.026,-0.348 (active)
NCOR1 (UniProt O75376),-0.035,-0.075,-0.195,0.101,-0.079,0.01,-0.149,-0.079,0.014,-0.094,-0.034,-0.021,0.142,0.07,-0.066,0.046,0.048,0.044,0.033,-0.045
MRPS9 (UniProt P82933),0.053,-0.025,-0.029,0.02,0.057,-0.043,0.053,-0.019,0.026,-0.043,0.094,0.109,0.076,-0.009,-0.082,0.027,-0.004,0.012,0.071,0.001
MORC3 (UniProt Q14149),-0.02,-0.06,-0.025,0.059,-0.296,0.095,0.032,0.11,-0.193,0.102,-0.141,-0.509 (active),0.086,0.125,-0.02,-0.027,0.071,0.084,-0.058,-0.017
NMT1 (UniProt P30419),-0.012,-0.006,-0.012,0.021,-0.036,-0.013,0,0.023,-0.284 (active),-0.015,0.028,-0.21,0.036,0.014,0.016,-0.028,-0.022,-0.073,0.007,-0.097
MPHOSPH10 (UniProt O00566),0.052,-0.01,-0.031,-0.079,0.098,-0.041,0.009,0.047,0.087,-0.107,0.099,-0.155,0.084,-0.26,-0.028,0.182,-0.012,0.089,0.314,0.133
MYH11 isoform 2 (UniProt P35749),0.009,0.057,-0.003,0.004,-0.014,0.051,-0.006,-0.253,0.032,0.057,-0.021,-0.045,0.042,0.061,-0.005,0.046,0.019,0.015,-0.077,-0.018
OPA1 isoform 2 (UniProt O60313),0.01,-0.064,0.027,-0.003,-0.018,-0.001,0.095,-0.002,0.052,0.045,-0.187,-0.264,0.039,0.027,-0.047,-0.081,0.023,0.07,-0.013,-0.347 (active)
NACC1 (UniProt Q96RE7),-0.043,-0.012,0.048,0.164,-0.036,0.154,0.064,0.025,0.208,0.115,-0.32,-0.616 (active),0.112,0.002,-0.079,-0.022,0.033,0.095,0,-0.259
P4HA2 (UniProt O15460),-0.038,-0.014,0.033,-0.102,0.402,-0.093,-0.038,0.043,0.058,0.101,0.08,-0.012,-0.006,-0.257,-0.038,0.138,-0.036,-0.126,0.112,0.118
NOSIP (UniProt Q9Y314),0.02,-0.2,0.032,0.012,0.149,0.247,0.168,0.047,0.14,0.197,-0.373,-1.06 (active),0.151,0.104,-0.129,-0.017,0.196,0.052,0.109,0.097
NT5DC1 (UniProt Q5TFE4),0.149,-0.018,-0.019,0.021,-0.068,-0.001,-0.016,-0.003,0.004,-0.039,0.165,0.051,-0.026,0.045,0.015,-0.054,0.014,0.008,-0.037,-0.063
NOB1 (UniProt Q9ULX3),0.039,0.047,0.012,0.027,0.034,0.055,0.031,0.182,0.055,0.041,-0.053,-0.026,0.093,-0.02,-0.033,0.026,-0.011,0.026,0.04,-0.049
NUP107 (UniProt P57740),-0.035,0.085,0.117,0.012,0.17,0.1,0.219,-0.031,0.011,0.017,0.038,-0.182,0.106,-0.053,-0.069,0.169,-0.048,0.057,0.053,0.628 (active)
OAT (UniProt P04181),0.087,0.014,0.02,0.042,-0.01,0.011,-0.023,-0.011,0.045,0.061,0.049,0.1,0.021,0.043,-0.041,-0.1,0.004,-0.006,-0.102,-0.164
